# High-throughput results (PubChem BioAssay)
# VP16 counter: inhibits Gal4-VP16 luciferase reporter, ROR gamma counter-screen | 310,000 compounds, 3.5% hits | Potency, µM (titrated, usually from 53.6 µM), actives largely listed as inhibitors | Drosophila S2 Gal4-VP16 UAS-luciferase, luminescence, 20 h;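 note: Gal4-VP16 expression switched on by copper sulfate through the metallothionein promoter; nearly all actives have a fitted effect of over 50% in size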
# RORgamma inh: ROR gamma (mouse) transcription inhibition. P51450. Drosophila S2 Gal4-RORgamma UAS-luciferase reporter, 20 h. Potency, µM (series often up to 53.6 µM), actives largely listed as inhibitors. 310,000 compounds, 5.4% hits; note: nearly all actives have a fitted effect of over 60% in size
# Target sequence (P51450 whole entry, looked up, the tested form may be a part): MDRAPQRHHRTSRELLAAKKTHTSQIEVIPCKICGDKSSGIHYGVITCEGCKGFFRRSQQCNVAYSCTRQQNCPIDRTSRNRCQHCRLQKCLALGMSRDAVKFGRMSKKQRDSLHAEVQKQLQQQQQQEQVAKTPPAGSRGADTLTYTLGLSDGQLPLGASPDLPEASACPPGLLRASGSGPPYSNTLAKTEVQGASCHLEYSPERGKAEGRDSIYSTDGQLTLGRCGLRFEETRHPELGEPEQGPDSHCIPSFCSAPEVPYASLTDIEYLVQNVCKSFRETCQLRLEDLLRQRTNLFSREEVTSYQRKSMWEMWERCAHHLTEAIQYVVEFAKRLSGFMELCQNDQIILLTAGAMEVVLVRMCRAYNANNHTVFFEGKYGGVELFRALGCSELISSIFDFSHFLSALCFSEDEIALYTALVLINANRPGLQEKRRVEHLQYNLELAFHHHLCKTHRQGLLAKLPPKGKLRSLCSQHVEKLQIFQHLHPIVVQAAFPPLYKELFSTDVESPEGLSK
#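 A Gal4/UAS one-hybrid system in insect cells: metallothionein-promoter Gal4–ROR gamma fusion plus Photinus luciferase reporter. Copper sulfate 700 uM final, 20 hr ambient incubation, luminescent detection after 10 min with reagent.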
# TDP1 block: inhibitors of human tyrosyl-DNA phosphodiesterase TDP1; Potency, µM (top dose mostly 130 µM), most hits filed as inhibitors; AID 485290; 350,000 compounds, 0.28% hits; Q9NUW8; recombinant TDP1, AlphaScreen DNA substrate cleavage; note: nearly all actives have a fitted effect of over 40% in size
#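 Steps: enzyme plus compound, 15 min RT; add biotin/phosphotyrosine-FITC oligonucleotide (15 nM final), react 5 min; add donor/acceptor beads (10 ug/ml final), 10 min; read AlphaScreen. Tdp1 at 1 nM final.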
# DT40 TDP1 CPT: growth inhibition of DT40 Tdp1-/-;hTDP1 cells with camptothecin (screen for TDP1 inhibitors); chicken DT40 Tdp1-/-;hTDP1 cells + 20 nM CPT, ATP luminescence, 48 h; Potency, µM (highest dose often 46.2 µM), most hits filed as inhibitors; 420,000 compounds, 12% hits; AID 686979; note: nearly all actives have a fitted effect of over 55% in size
#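 Cell growth measured by CellTiter-Glo luminescence after a minimum 48 h, 37 C compound exposure with 20 nM CPT in Tdp1-knockout DT40 cells stably expressing hTDP1, seeded 400/well; qHTS titration format.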
# DT40 TDP1 no CPT: qHTS for Inhibitors of human tyrosyl-DNA phosphodiesterase 1 (TDP1): qHTS in cells in absence of CPT; DT40 Tdp1-/- hTDP1 cells, no CPT, ATP luminescence, 48 h; Potency, µM (highest dose often 46.2 µM), hits mostly inhibitors; 420,000 compounds, 15% hits; note: nearly all actives have a fitted effect of over 55% in size
#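 Cells were dispensed at 400 per well, compounds added by pin tool, plates incubated ≥48 hr at 37 °C, then CellTiter-Glo added for 30 min at room temperature before luminescence reading. Line: DT40 Tdp1-/- complemented with hTDP1; camptothecin omitted.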
# Numbers stand for hits; n = inactive; u = inconclusive; x = not tested or not shown; [ ] = another dose, or the depositor's remark. Most compounds without a hit are left out; they make up all but 19% or so of the library. Calls come from the whole dose curve; as a rule, active = well fitted curve in the direction sought with a large enough effect; inconclusive = small, poorly fitted or top-dose-only effect, or another doubt; inactive = no such curve, though single readings can be large; an effect the other way counts as inactive or inconclusive.
SMILES,VP16 counter,RORgamma inh,TDP1 block,DT40 TDP1 CPT,DT40 TDP1 no CPT
COc1cc(C2=CN(Cc3ccccc3)CCC2=O)cc(OC)c1OC,x,x,n,n,n
CCN(CC)CCN(C(=O)C1CCCCC1)c1nc2cc3c(cc2s1)OCO3,n,n,n,u,u
COc1ccc(-c2cc(C)no2)cc1S(=O)(=O)N1CCN(c2ccccn2)CC1,n,n,n,u,21µM
COc1ccc(C(O)c2ncc(-c3cccc(OC)c3)[nH]2)cc1 (centres undefined),x,x,x,n,n
COc1ccc(CNC(=O)c2ccc(-c3ccccc3)cc2)cc1,n,n,n,n,n
COc1cccc(/C=N/NC(=O)c2cnn(-c3ccccc3)c2N)c1,n,n,x,u,20.6µM
COC(=O)[C@@]1(Cc2ccccc2)[C@H]2c3cc(C(=O)N(C)C)n(CCO)c3C[C@H]2CN1C(=O)c1ccccc1,n,n,n,x,x
COc1ccc(NC(=O)c2cc(C3CC3)nc3c2cnn3C(C)C)cc1OC,x,x,n,u,u
COCCNC(=O)Cn1c(=O)oc2cc(S(=O)(=O)N3CC(C)CC(C)C3)ccc21 (centres undefined),n,n,n,u,n
Cc1cc(NC(=O)CSc2nnc(-c3ccccc3F)n2C)no1,x,x,n,n,n
Cc1c(CCC(=O)N2CCC(C(=O)O)(c3ccccc3)CC2)c(=O)oc2cc3oc4c(c3cc12)CCCC4,u,1.12µM,x,n,n
O=[N+]([O-])c1ccc(C2Nc3cccc4cccc(c34)N2)cc1,n,n,n,n,n
CC(C)(C)c1ccc(OCc2ccc(C(=O)N3CCOCC3)o2)cc1,u,u,n,u,26µM
COc1ccccc1CNC(=O)c1ccc(CSc2nc3ccncc3n2Cc2ccccc2C)cc1,x,x,n,u,u
CC(C)(C)c1nc2ccccc2[nH]1,n,n,n,n,n
O=C(/C=C/c1cccs1)Nc1ccncc1,n,n,n,n,u
Cc1ccc2nc(-c3ccccc3)c(Cc3cccc(F)c3)n2c1,x,x,x,u,21µM
CN(C)C(C(=O)NC1CCCCC1)c1ccc(Cl)cc1 (centres undefined),n,n,n,n,u
CCOC(=O)c1sc(NC(=O)CSc2nc3ccccc3o2)c(C(=O)OCC)c1C,2µM,3.16µM,n,u,u
COc1ccc(N=c2oc3cc(O)ccc3cc2C(=O)Nc2ccccn2)cc1OC,n,n,n,1.5µM,2.1µM
Cc1ccc(C(=O)Nc2ccc(Oc3ccc(C(=O)O)c(C(=O)O)c3)cc2)cc1C,n,n,u,23µM,n
Cc1nc2cccnc2n1C1CCN(S(=O)(=O)N(C)C)CC1,x,x,n,n,u
CS(=O)(=O)N(CCc1ccccc1)CC(=O)N1CCN(c2ccccc2)CC1,n,u,n,n,n
Cc1nc2sccn2c(=O)c1S(=O)(=O)Nc1ccc(N2CCOCC2)c(Cl)c1,n,u,n,18.4µM,29.1µM
CCOC(=O)N(C)c1c(CC)nc2c(OCc3ccc(Cl)cc3Cl)cccn12,x,x,x,u,23.1µM
CC(NC(=O)C12CC3CC(CC(C3)C1)C2)C(=O)N/N=C/C1=C(N2CCOCC2)C(=C\c2ccccc2)/CC1 (centres undefined),n,n,n,u,20.6µM
CCCOc1ccc(CN(C(=O)c2cc(=O)c3ccc(C)cc3o2)C2CCS(=O)(=O)C2)cc1 (centres undefined),x,x,n,u,u
COc1cc(C2Nc3cccc4cccc(c34)N2)cc(OC)c1O,n,u,n,18µM,u
CCOC(=O)C1(C)C(C(=O)OC)=C(c2ccc(OC)cc2)c2ccccc2N1C(=O)OC (centres undefined),n,n,n,20.6µM,13µM
CCc1ccc(-c2cc(C(F)(F)F)n3nc(C(=O)Nc4cnn(Cc5ccc(C)cc5)c4)cc3n2)s1,u,u,n,5µM,5µM
